DT40 TDP1 no CPT: qHTS for Inhibitors of human tyrosyl-DNA phosphodiesterase 1 (TDP1): qHTS in cells in absence of CPT | DT40 Tdp1-/- hTDP1 cells, no CPT, ATP luminescence, 48 h | Potency, µM (titrated, usually from 46.2 µM), hits mostly inhibitors | actives 15% (n = 420,000); further: nearly all actives have a fitted effect of over 55% in size
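Readout: luminescence from CellTiter-Glo after 30 min in the dark at RT. Cells: DT40 Tdp1-/- with stable hTDP1, 400/well. Exposure: compounds alone, ≥48 hr, 37 °C.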
IL-1B inflam inh: inflammasome signaling inhibition, IL-1 beta readout; THP-1 LPS/ATP IL-1B secretion, AlphaLISA, 16 h; stronger effect = lower value; actives 4.7% (n = 360,000); activity change, % at 57.5 µM; in the data active means activity change below about -50%; inconclusive means mostly about -30% to -49%
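THP-1 cells pretreated 1 hr with compounds (up to 57.5 uM final), then stimulated with LPS (250 ng/mL final) plus ATP (1.25 mM final); secreted IL-1B measured by AlphaLISA after 16 hr, decreased signal indicating inhibition.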
RORg inh: ROR gamma (mouse) transcription inhibition; Drosophila S2 Gal4-RORgamma UAS-luciferase reporter, 20 h; Potency, µM (highest dose often 53.6 µM), hits mostly inhibitors; actives 5.4% (n = 310,000); AID 2551; further: nearly all actives have a fitted effect of over 60% in size
Target sequence (P51450 whole entry, looked up, the tested form may be a part): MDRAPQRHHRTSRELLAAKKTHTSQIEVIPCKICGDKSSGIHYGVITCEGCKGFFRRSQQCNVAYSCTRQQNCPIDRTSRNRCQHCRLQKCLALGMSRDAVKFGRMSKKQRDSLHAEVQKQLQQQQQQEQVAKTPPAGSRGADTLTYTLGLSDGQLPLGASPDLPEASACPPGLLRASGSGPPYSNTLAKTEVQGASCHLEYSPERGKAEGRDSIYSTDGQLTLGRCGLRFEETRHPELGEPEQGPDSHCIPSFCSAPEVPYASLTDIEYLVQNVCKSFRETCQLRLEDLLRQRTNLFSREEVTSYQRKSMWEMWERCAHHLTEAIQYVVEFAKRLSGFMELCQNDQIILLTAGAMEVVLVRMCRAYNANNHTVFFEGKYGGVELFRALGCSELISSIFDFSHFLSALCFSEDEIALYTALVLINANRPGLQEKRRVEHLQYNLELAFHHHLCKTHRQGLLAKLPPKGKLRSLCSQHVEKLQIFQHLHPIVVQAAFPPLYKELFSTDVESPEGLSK
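Luminescence from a UAS-regulated Photinus luciferase reporter in stably transfected Drosophila Schneider cells is measured; decreased signal marks ROR gamma inhibition. Fusion expression is induced by 700 uM copper sulfate for 20 hr.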
Gal4-VP16 FLuc: Gal4-VP16 reporter inhibition counter-screen; Drosophila S2 Gal4-VP16 UAS-luciferase, luminescence, 20 h; Potency, µM (titrated, usually from 53.6 µM), hits mostly inhibitors; actives 3.5% (n = 310,000); AID 2546;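 further: Gal4-VP16 expression switched on by copper sulfate through the metallothionein promoter; nearly all actives have a fitted effect of over 50% in size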
LDHA block: blocks human lactate dehydrogenase A. P00338. activity change, % (values are at about 110 or 230 µM). purified LDHA, NADH/diaphorase-resazurin fluorescence; stronger effect = lower value. actives 0.15% (n = 480,000); in the data active means activity change below about -30%; inconclusive means mostly about -25% to -30%
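Remaining NADH was detected by diaphorase (0.133 mg/mL) converting 37 µM resazurin to fluorescent resorufin, read at 0 and 20 minutes. The preceding 5-minute room-temperature reaction used 2 nM LDHA, 0.2 mM sodium pyruvate and 0.06 mM NADH at pH 7.4.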
DT40 TDP1 CPT: DT40-hTDP1 cell growth loss with CPT; chicken DT40 Tdp1-/-;hTDP1 cells + 20 nM CPT, ATP luminescence, 48 h; Potency, µM (titrated, usually from 46.2 µM), usual class: inhibitors; actives 12% (n = 420,000); further: nearly all actives have a fitted effect of over 55% in size
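Cell growth measured by CellTiter-Glo luminescence after a minimum 48 h, 37 C compound exposure with 20 nM CPT in Tdp1-knockout DT40 cells stably expressing hTDP1, seeded 400/well; qHTS titration format.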
A number is an active result; i = inactive; ? = inconclusive; nt = not tested or not shown; [ ] = remark or other dose. Rows were chosen to be rich in hits. Some 18% of all compounds tested hit in one or more screens of this group. Unless noted, the call rests on the fitted dose curve; in most records, active means well fitted curve in the direction sought with a large enough effect; inconclusive means small, poorly fitted or top-dose-only effect, or another doubt; inactive means no such curve, though single readings can be large; an effect the other way counts as inactive or inconclusive.

SMILES | DT40 TDP1 no CPT | IL-1B inflam inh | RORg inh | Gal4-VP16 FLuc | LDHA block | DT40 TDP1 CPT
Oc1ccc(N=Cc2ccccc2OCc2ccccc2)cc1 | nt | nt | nt | nt | i | nt
NC(=O)c1cc(-c2ccccc2)nc(N2CCOCC2)n1 | 11.6µM | -50.5 | i | i | i | 20.6µM
Cc1ccccc1CS(=O)(=O)Cc1ccc(C(=O)NCCc2ccc(Cl)cc2)o1 | ? | nt | nt | nt | i | 21µM
Cc1ccccc1NC(=O)COC(=O)/C=C/c1cn(-c2ccccc2)nc1-c1cccnc1 | ? | i | i | i | i | i
O=C(CC(=O)c1cccc(Cl)c1)c1cccc(Cl)c1 | nt | nt | nt | nt | i | nt
CCOC(=O)c1sc(NC(=O)c2cc3n(n2)C(C(F)(F)F)CC(c2ccccc2)N3)c(C(=O)OCC)c1C (configuration not stated) | i | i | i | i | i | i
COc1ccc(OC)c(NC(=S)NCc2cccs2)c1 | i | i | 14.1µM | ? | i | i
Cn1c(=O)cc(OCC(=O)NCCCN2CCN(c3cccc(Cl)c3)CC2)c2ccccc21 | 16.4µM | i | i | i | i | ?
O=C(CCOc1ccccc1)N(Cc1cccnc1)c1nc2c(F)cccc2s1 | 7.3µM | nt | nt | nt | i | 13µM
NS(=O)(=O)c1ccc(NC(=O)Nc2ccc(C(F)(F)F)cc2)cc1 | 18.4µM | -57.9 | i | i | i | ?
Cc1cccc(NC(=S)NCc2ccco2)n1 | i | i | 1.3µM | 4.5µM | i | i
Cc1cc(NC(=O)C(C)Oc2cccc(Cl)c2)n(C)n1 (configuration not stated) | nt | nt | nt | nt | i | nt
O=C(c1ccc2[nH]c3c(c2c1)CCCC3)N1CCN(c2ccc(F)cc2)CC1 | ? | i | ? | i | i | 23µM
O=C(CCS(=O)(=O)c1ccccc1)Nc1nc(-c2ccc(F)cc2)cs1 | ? | -76.6 | i | ? | i | ?
CCOc1ncccc1C(=O)N1CCN(c2ccc(C(F)(F)F)cn2)CC1 | 10µM | i | ? | i | i | ?
COc1ccc(-c2c(NC(=O)c3cccc([N+](=O)[O-])c3)oc3ccccc3c2=O)cc1OC | nt | nt | nt | nt | i | nt
Cc1ccc(Cn2c(SCc3ccc(C(=O)O)cc3)nc3cccnc32)cc1 | i | nt | nt | nt | i | i
COC(=O)CNc1cccc(C(F)(F)F)c1 | i | i | i | i | i | i
COc1ccc(-c2ccc(=O)n(CC(=O)NCc3cccnc3)n2)c(F)c1 | nt | nt | nt | nt | i | nt
COc1ccc(N=C2NC(=O)/C(=C\C=C\c3ccco3)S2)cc1 | ? | -63.2 | i | ? | i | ?
Cn1cc([N+](=O)[O-])c(C(=O)Nc2nccs2)n1 | i | -98 | i | i | i | i
COc1ccc(N2CCN(Cc3nc4c(c(=O)n(C)c(=O)n4C)n3CCc3ccccc3)CC2)cc1 | ? | i | i | i | i | ?
O=C(c1c(F)cccc1Cl)N1CCC2(CC1)OCCN2S(=O)(=O)c1ccccc1 | nt | nt | nt | nt | i | nt
Cc1c(C(=O)Nc2cccc(Cl)c2)oc2ccc(S(=O)(=O)N3CCCCCC3)cc12 | ? | nt | nt | nt | i | 23.1µM
COc1cc(-c2nnc(SCC(=O)N(Cc3ccccc3)C(C)(C)C)o2)cc(OC)c1OC | 15µM | -56 | i | i | i | 13µM
SMILES | DT40 TDP1 no CPT | IL-1B inflam inh | RORg inh | Gal4-VP16 FLuc | LDHA block | DT40 TDP1 CPT
CCOC(=O)c1cc(CC)sc1NC(=O)CC1SC(N)=NC1=O (configuration not stated) | i | i | i | i | i | i
COc1cccc(-n2nnc3c(N4CCN(S(=O)(=O)c5ccccc5F)CC4)ncnc32)c1 | nt | nt | nt | nt | i | nt
Cc1onc(-c2ccccc2)c1C(=O)NC1CCCCC1C (configuration not stated) | i | i | nt | nt | i | ?
CC1Cc2cc(/C=C3/SC(=S)NC3=O)ccc2O1 (configuration not stated) | 18µM | i | i | ? | i | i
CN(CCc1ccc(Cl)c(Cl)c1)CCN1CCCC1 | 24µM | nt | i | i | nt | 8.2µM
Cc1ccc(-c2nnn(CC(=O)Nc3ccc(S(=O)(=O)N4CCC(C)CC4)cc3)n2)cc1 | 18µM | i | ? | i | i | ?
COc1ccc(OC)c(NC(=O)CSc2n[nH]c(-c3cccnc3)n2)c1 | i | i | i | i | i | i
Cc1cccc(OCC(=O)Nc2ccc(Cl)c(-c3nc4ccccc4[nH]3)c2)c1 | ? | nt | nt | nt | i | ?
NS(=O)(=O)c1ccc(Nc2c([N+](=O)[O-])cncc2[N+](=O)[O-])cc1 | ? | i | ? | ? | -33.5 | ?
CCc1ccc(-c2cc(C)no2)cc1S(=O)(=O)Nc1cc(Cl)ccc1OC | nt | nt | nt | nt | i | nt
COc1ccc(NC(=O)c2ccccc2)c2cccnc12 | nt | nt | nt | nt | i | nt
CCn1c(O)c(N=NC(=O)C(O)c2ccccc2)c2ccccc21 (configuration not stated) | 21µM | i | i | i | i | 23µM
CC1S/C(=N/N=C2CCCCC2)NC1=O (configuration not stated) | 10µM | i | 10µM | ? | i | 2.9µM
CCCCn1c(=O)[nH]c(=O)c2c1nc(CCc1ccccc1)c(=O)n2C | nt | nt | nt | nt | i | nt
Cc1ccc2c(Cl)cc(Cl)c(OCC(=O)NC(=O)NCc3ccccc3)c2n1 | nt | nt | nt | nt | i | nt
O=C(Nc1ccccc1CC[N+](=O)[O-])N1CCN(c2ccccc2)CC1 | ? | i | ? | ? | i | ?
CCCN(C(=O)CCCSc1nc2ccccc2[nH]1)c1c(N)n(Cc2ccccc2)c(=O)[nH]c1=O | i | i | nt | nt | i | i
COc1ccc2[nH]c(C)c(C(=O)CN3CCC(C(N)=O)CC3)c2c1 | nt | nt | nt | nt | i | nt
CCS(=O)(=O)NC(CCSC)C(=O)O (configuration not stated) | nt | nt | nt | nt | i | nt

Compound activity as filed in PubChem BioAssay.
